Experimental data as given in ChEMBL document CHEMBL1961873, “Compounds: GSK PKIS; Assays: Nanosyn kinase panel” (2012).

Target: Insulin receptor-related protein (Homo sapiens) (UniProt P14616)
Settings: at 0.1 µM

Chain of Insulin receptor-related protein (Homo sapiens) (P14616 27-742 limits assumed): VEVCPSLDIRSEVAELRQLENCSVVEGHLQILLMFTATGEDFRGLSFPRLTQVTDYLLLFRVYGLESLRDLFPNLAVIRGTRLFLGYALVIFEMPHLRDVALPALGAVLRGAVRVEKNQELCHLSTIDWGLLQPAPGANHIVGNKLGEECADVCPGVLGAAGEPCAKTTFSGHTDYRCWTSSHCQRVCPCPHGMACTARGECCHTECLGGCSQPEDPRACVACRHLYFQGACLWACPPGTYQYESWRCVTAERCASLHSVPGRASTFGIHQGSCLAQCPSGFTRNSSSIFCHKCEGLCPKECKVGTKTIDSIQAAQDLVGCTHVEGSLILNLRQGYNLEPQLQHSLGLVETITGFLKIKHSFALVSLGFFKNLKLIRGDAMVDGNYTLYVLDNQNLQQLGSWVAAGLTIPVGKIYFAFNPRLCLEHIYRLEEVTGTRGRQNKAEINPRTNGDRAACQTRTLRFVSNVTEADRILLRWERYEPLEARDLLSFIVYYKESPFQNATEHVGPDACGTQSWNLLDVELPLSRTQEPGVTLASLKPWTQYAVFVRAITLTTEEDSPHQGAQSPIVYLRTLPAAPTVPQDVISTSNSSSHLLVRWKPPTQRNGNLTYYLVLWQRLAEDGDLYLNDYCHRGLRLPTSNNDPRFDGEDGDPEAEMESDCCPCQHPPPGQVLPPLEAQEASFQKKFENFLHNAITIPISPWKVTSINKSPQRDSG
Chain of Insulin receptor-related protein (Homo sapiens) (P14616 747-1297 limits assumed): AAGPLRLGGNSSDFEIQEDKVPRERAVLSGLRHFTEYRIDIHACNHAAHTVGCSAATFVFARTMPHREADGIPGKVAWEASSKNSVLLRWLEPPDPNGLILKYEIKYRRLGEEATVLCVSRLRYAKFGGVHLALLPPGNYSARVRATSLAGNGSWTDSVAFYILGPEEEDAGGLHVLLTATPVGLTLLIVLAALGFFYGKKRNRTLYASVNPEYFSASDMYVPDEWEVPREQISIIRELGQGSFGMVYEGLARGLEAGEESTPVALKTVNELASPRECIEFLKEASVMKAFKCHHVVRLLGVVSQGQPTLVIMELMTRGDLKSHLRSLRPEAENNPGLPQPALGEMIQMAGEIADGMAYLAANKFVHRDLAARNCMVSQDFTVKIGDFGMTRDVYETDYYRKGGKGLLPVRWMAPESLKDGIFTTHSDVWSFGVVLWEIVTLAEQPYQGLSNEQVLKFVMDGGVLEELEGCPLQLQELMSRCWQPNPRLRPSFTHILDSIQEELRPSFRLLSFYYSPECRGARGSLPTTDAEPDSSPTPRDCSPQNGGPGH

Point of comparison: `Cc1nc(-c2ccccc2)n2nc(NCCCN3CCOCC3)ncc12`, inhibition -0.73%. Against it:
- COc1cc(/C=N/Nc2ncnc3c2cnn3C(C)C)ccc1O — lower, -1.25%
- COc1cccc(-n2nc(C)c3c(N/N=C(\C)c4ccncc4)ncnc32)c1 — lower, -2%
- Cc1ccc2c(-c3ccnc(Nc4ccc5c(c4)OCCO5)n3)c(-c3ccc(C(F)(F)F)cc3)nn2n1 — higher, 1.35%
- COc1cc2ncnc(Nc3ccc4c(cnn4Cc4ccccc4)c3)c2cc1OC — higher, 0.39%
- Cc1ccc2c(-c3ccnc(Nc4cccc(C(F)(F)F)c4)n3)c(-c3ccccc3)nn2n1 — higher, 2.33%
- Cc1cc(O)cc(C)c1/C=C/c1cncc(C(=O)N(C)C)c1 — higher, 2.71%
- Nc1ccc(C#Cc2cncnc2Nc2ccc(OCc3cccc(F)c3)c(Cl)c2)cc1 — higher, 2.27%
- Nc1nccc(-c2c(-c3ccc(F)cc3)ncn2CCCN2CCOCC2)n1 — higher, 2.13%
- N#Cc1cccc(Nc2nccc(-c3cnn4ncccc34)n2)c1 — higher, 3.98%
- NC(=O)c1sc(-n2cnc3ccccc32)cc1OCc1ccccc1Br — higher, 1.82%
- CCS(=O)(=O)c1ccc(OC)c(Nc2nccc(N(C)c3ccc4c(C)n[nH]c4c3)n2)c1 — higher, 1.12%
- O=C(Nc1ccc(Oc2ccc3[nH]c(NC(=O)c4ccco4)nc3c2)cc1)Nc1cc(C(F)(F)F)ccc1F — higher, 0.43%
- COC(=O)c1ccc2c(c1)C(=Cc1cc(Br)c(O)c(Br)c1)C(=O)N2 — higher, 1.56%
- CCOc1nccc2c1nc(-c1nonc1N)n2CC — higher, 1.03%
- COC(=O)Nc1nc2cc(Oc3ccc(NC(=O)Nc4cccc(Br)c4)cc3)ccc2[nH]1 — higher, 1.82%
- CCn1c(-c2nonc2N)nc2c(C#CC(C)(C)O)nc(OCCNC)cc21 — higher, 0.83%
- NS(=O)(=O)c1cccc(-c2cc3ccncc3cc2OCc2ccccc2)c1 — higher, 2.82%
- NS(=O)(=O)c1ccc(N/N=C2\C(=O)Nc3ccc(Cl)cc32)cc1 — higher, 3.26%

Target: Insulin receptor-related protein (Homo sapiens) (UniProt P14616)
Settings: at 1 µM

Point of comparison: `CCS(=O)(=O)c1ccc(OC)c(Nc2ncc(-c3cccc(OC)c3)o2)c1`, inhibition 3.36%. Against it:
- ON=C1CCc2cc(-c3nc(C4CCNCC4)[nH]c3-c3ccncc3)ccc21 — lower, -0.82%
- CS(=O)(=O)Nc1cccc(-c2ccc3c(NC(=O)C4CC4)n[nH]c3c2)c1 — lower, -1.26%
- NS(=O)(=O)c1ccc(-c2cc3ccncc3cc2OCc2ccccc2)cc1 — lower, 2.61%
- [O-][S+]1CCN(Cc2ccc(-c3ccc4ncnc(Nc5ccc(OCc6ccccc6)c(Cl)c5)c4c3)o2)CC1 — lower, 0.75%
- N#Cc1c(NC(=O)c2ccccc2F)sc2c1CCCC2 — lower, -1.27%
- COc1cc2ncn(-c3cc(OCc4ccccc4S(C)(=O)=O)c(C#N)s3)c2cc1OC — lower, 3.13%
- NC(=O)c1cccc(Nc2nccc(Nc3cccc(F)c3)n2)c1 — lower, 1.15%
- CN(C)C(=O)O[C@H]1CN[C@H](C#Cc2cc3ncnc(Nc4ccc(OCc5cccc(F)c5)c(Cl)c4)c3s2)C1 — lower, 1.4%
- Cc1ccc(NC(=O)CC2CC2)cc1-c1ccc(C(=O)NCC2CC2)cc1 — lower, 3.28%
- CN(C)c1cc2c(Nc3ccc4c(cnn4Cc4ccccc4)c3)ncnc2cn1 — lower, 0.35%
- CN(c1ccc(NC(=O)Nc2ccc(OC(F)(F)F)cc2)cc1)c1ccnc(Nc2cccc(S(N)(=O)=O)c2)n1 — lower, 3.26%
- COc1cc(Nc2nccc(-c3cnn4ncccc34)n2)cc(OC)c1 — higher, 22.1%
- O=C1Nc2ccc(-c3cccnc3)cc2C1=Cc1cc(Br)c(O)c(Br)c1 — lower, 2.51%
- CN(C)C(=O)O[C@@H]1CN[C@@H](C#Cc2cc3ncnc(Nc4ccc(OCc5cccc(F)c5)c(Cl)c4)c3s2)C1 — lower, 0.29%
- Cc1nc(-c2ccccc2)n2nc(NCCCN3CCOCC3)ncc12 — lower, 1.44%
- COc1cc(/C=N/Nc2ncnc3c2cnn3C(C)C)ccc1O — lower, 2.79%
- COc1cccc(-n2nc(C)c3c(N/N=C(\C)c4ccncc4)ncnc32)c1 — lower, -2.33%
- Cc1ccc2c(-c3ccnc(Nc4ccc5c(c4)OCCO5)n3)c(-c3ccc(C(F)(F)F)cc3)nn2n1 — lower, 0.34%
- COc1cc2ncnc(Nc3ccc4c(cnn4Cc4ccccc4)c3)c2cc1OC — lower, 2.09%
- Cc1ccc2c(-c3ccnc(Nc4cccc(C(F)(F)F)c4)n3)c(-c3ccccc3)nn2n1 — higher, 6.16%
- Cc1cc(O)cc(C)c1/C=C/c1cncc(C(=O)N(C)C)c1 — lower, 1%
- Nc1ccc(C#Cc2cncnc2Nc2ccc(OCc3cccc(F)c3)c(Cl)c2)cc1 — lower, 2.76%
- Nc1nccc(-c2c(-c3ccc(F)cc3)ncn2CCCN2CCOCC2)n1 — higher, 5.23%
- N#Cc1cccc(Nc2nccc(-c3cnn4ncccc34)n2)c1 — higher, 10.8%
